Screens (PubChem BioAssay)
Sampled rows, rich in hits. Any-hit rate of the full collection: about 4%.
Peg3 promoter = reduces Peg3 promoter-driven luciferase expression in HeLa. AID 588405. inhibition, % at 20 µM. actives 1.7% (n = 360,000). HeLa PEG-Prom luciferase reporter, luminescence, overnight;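 active = inhibition of at least 50% at 20 µM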
CF NFkB inh = blocks PAF-induced NF-kB reporter in cystic fibrosis cells; actives 0.86% (n = 360,000); KKLEB NF-kB-GFP reporter, GFP fluorescence overnight; inhibition, % at 5 µM;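 active = at least 50% inhibition at 5 µM, scaled per plate between neutral and stimulator controls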;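 note: PAF is a Pseudomonas aeruginosa culture filtrate used as stimulus; plate controls were PAF-stimulated DMSO wells for no effect and unstimulated DMSO wells for full effect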
TWEAK-Fn14 inh = TWEAK-Fn14 signaling inhibition. TWEAK-stimulated Fn14 reporter cells, luciferase luminescence, 8 h. AID 1159606. inhibition, % at 10 µM. actives 2% (n = 360,000); in the data active = inhibition above about 50%
TROY NFkB inh = TROY signaling inhibition. inhibition, % at 10 µM. actives 0.98% (n = 360,000). Q293 LMP1-TROYcd NF-kB luciferase reporter, 4 h;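 active = compounds whose plate-normalised and pattern-corrected inhibition of the luciferase reporter signal at the single screening dose is 50% or more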
HIF-2a inh = blocks HIF-2a reporter activity. 786-0 RCC cells HIF-2a reporter, luciferase luminescence, overnight. inhibition, % at 18.8 µM. actives 0.72% (n = 360,000). AID 624352;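 active = inhibition of the luminescence signal of 40% or more relative to plate controls, in a single-dose primary screen at 18.75 µM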
KKLEB tox = counter-screen for CF NF-kB inhibitors: cytotoxicity. actives 0.36% (n = 360,000). KKLEB CF airway cells viability, ATPlite luminescence, overnight; stronger effect = lower value; cells stimulated with P. aeruginosa culture filtrate. activity change (cytotoxicity), % at 5 µM;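 active = corrected activity change at or below -50% at 5 µM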
An asterisk follows results filed as active.

SMILES	Peg3 promoter	CF NFkB inh	TWEAK-Fn14 inh	TROY NFkB inh	HIF-2a inh	KKLEB tox
Cc1c(CN(C)C)c2c(n1Cc1ccccc1)C(=O)c1ccccc1-2	25.0	-2.6	61.5*	2.4	2.0	-6.2
CN(C)c1ccc(/C=N/n2ncc3ccccc32)cc1	-69.1	-22.4	53.5*	22.9	-222.5	-18.4
CCN(CC)C(=O)c1ccc2nc([C@H]3C[C@H](O)[C@@H](CO)O3)[nH]c2c1	12.6	3.7	5.3	0.9	3.5	6.0
c1cnc2c(-c3cccc4nccn34)cccc2c1	-1.9	-5.5	-14.1	-16.8	8.3	10.7
CCOC(=O)C1(C)CCCCN1C(=O)c1ccco1 (centres undefined)	-12.0	-2.5	-13.2	-14.3	13.4	3.4
C/C(=N\NC(=O)C1COc2ccccc2O1)c1cc2ccccc2o1 (centres undefined)	-27.1	-15.1	5.5	-20.9	-21.5	15.3
Cc1occc1-c1nnc(SCC(=O)N(C)CCC#N)n1N	-4.6	3.5	-0.7	4.8	0.0	-6.8
Cc1ccc(NC(=O)CN2C(=O)N/C(=C/c3ccc(C)o3)C2=O)cc1	-4.3	9.2	18.9	-2.9	-3.0	-5.2
COc1ccc(NC(=O)c2cccc(Oc3ccc([N+](=O)[O-])cc3Cl)c2)cc1	11.6	31.1	58.9*	23.6	-29.5	-16.2
CCOC(=O)CSc1nc2cc3c(cc2cc1C#N)OCO3	-363.2	-7.7	-6.4	-59.8	-221.9	3.1
C=CC(=O)Nc1cccc(Oc2ccnc3[nH]ccc23)c1	-11.5	41.8	29.1	11.8	-24.2	-10.5
CCOC(=O)CSCC(NC(=O)OC(C)(C)C)C(=O)OCC (centres undefined)	7.0	2.8	-1.7	-1.2	41.3*	0.9
CCN1CCN(C(c2cccnc2)c2c(NC(=O)c3ccco3)sc(C)c2C)CC1 (centres undefined)	55.2*	-13.8	4.8	10.5	-81.2	-3.0
Cc1ccc(-c2nc(C(=O)NCCCN(C)C)cc3c2[nH]c2ccccc23)cc1	90.8*	-56.8	-29.2	-51.4	-23.3	-4.4
Cc1cc(C)c2nc3nc(C)c(C)cc3c(N)c2c1	65.6*	-115.3	-80.6	-81.0	-9.9	-2.8
O=C(NC1(Cc2ccccc2)CCN(Cc2ccc(-c3ccccc3)cc2)C1=O)c1ccccc1 (centres undefined)	85.2*	8.7	59.0*	62.0*	-1.3	-16.9
O=C(O)C1CCCCC1C(=O)N1CC=C(c2ccccc2)CC1 (centres undefined)	-25.0	8.5	79.7*	67.9*	26.7	-0.5
C=CCC[C@H](Cc1ccc(F)cc1)C(=O)OC[C@H](Cc1c[nH]c2ccccc12)NC(=O)[C@@H](CC=C)CC(=O)N(CCO)Cc1ccccc1	53.5*	2.8	60.0*	45.0	-8.5	0.4
Cc1ccc(NC(=O)CN(c2ccc(Cl)cc2)S(=O)(=O)c2cc([N+](=O)[O-])ccc2Cl)cc1	26.6	-29.8	34.4	13.7	15.0	-0.9
COc1ccc(-c2cc(C(F)(F)F)nc(N3CCN(Cc4ccccc4)CC3)n2)cc1OC	5.4	4.4	7.0	6.8	16.0	-7.5
Cc1cc(NC(=O)C2CCCCC2)nc2c1c(=O)oc1ccccc12	50.9*	-37.9	41.1	-36.6	-11.8	5.4
COc1cc(OC)c2c(-c3cccc(-c4ccc(CO)cc4)c3)cc(=O)oc2c1	16.1	57.1*	74.6*	41.4	19.5	-15.1
CCn1c(SCC(=O)N/N=C/c2c[nH]c3ccccc23)nnc1-c1ccc(C(C)(C)C)cc1	35.0	-12.1	59.7*	22.6	-11.9	7.2
COc1ccccc1CNC(=O)C(=O)NCC1OCCN1S(=O)(=O)c1ccc2c(c1)OCCO2 (centres undefined)	11.3	-8.0	7.1	-1.7	-0.8	3.6
CSc1ccc(OC2CCCCC2NS(=O)(=O)c2ccc(Cl)cc2)cc1 (centres undefined)	22.8	9.3	8.2	31.2	8.9	-0.3
O=C(Nc1cccc(O)c1)c1noc2c1CCc1ccccc1-2	-149.8	4.9	71.8*	45.8	-165.0	-43.5
CN(C)c1ccc(Cc2cc3c(O)ccc(O)c3cc(Cc3ccc(N(C)C)cc3)c2=O)cc1	25.2	-8.0	41.6	-5.5	48.4*	1.2
C/C(=N/NC(=O)CNC(=O)c1cccnc1)c1ccco1	-1.7	-5.9	23.7	-9.3	19.5	11.2
